# Source: PubChem BioAssay (EPA / NIEHS)
# Records with an inconclusive call do not appear. Active and inactive are the calls of the source. The calls were made as follows: active = hit-call score of the fitted dose curve at least 0.9, where 1 is the maximum; inconclusive = response in the unintended direction; inactive = score below 0.9.
# Read-out: Cytochrome P450 3A4 (Homo sapiens) (UniProt P08684)
# Assay: CLD_CYP3A4_6hr: CellzDirect (CLD) Gene Expression Assay for xenobiotic metabolism (CYP3A4) at 6 hours (AID 2283680)
# Protocol: CLD_6hr is a cell-based, multiplexed-readout assay that uses hepatocyte, a human liver primary cell, with measurements taken at 6 hours after chemical dosing in a 96-well plate.CLD_CYP3A4_6hr is one of 16 assay component(s) measured or calculated from the CLD_6hr assay. It is designed to make measurements of mRNA induction, a form of inducible reporter, as detected with chemiluminescence signals by Quantitative Nuclease Protection Assay (qNPA) technology.Data from the assay component CLD_CYP3A4_6hr was analyzed at the endpoint, CLD_CYP3A4_6hr, in the positive analysis fitting direction relative to DMSO as the negative control and baseline of activity. Using a type of inducible reporter, gain-of-signal activity can be used to understand changes in the reporter gene as they relate to the gene CYP3A4. Furthermore, this assay endpoint can be referred to as a primary readout. To generalize the intended target to other relatable targets, this assay endpoint is annotated to the cyp intended target family, where subfamily is xenobiotic metabolism.
# Human hepatocyte cultures were treated daily for two consecutive days with fresh dosing solutions containing appropriate concentrations of the 320 ToxCast chemicals (chemical identities were blinded to CellzDirect and other ToxCast collaborators), vehicle control (0.2% DMSO), and positive control inducers as summarized in Table 1. Due to the large number of treatment groups and chemicals examined, the ToxCast chemicals were divided into two groups (spanning two independent cultures of hepatocytes from separate donor preparations (Hu778: ToxCast plates 1 and 2; Hu776: ToxCast plates 3 and 4). Each preparation of human hepatocyte cultures was treated with respective vehicle control, medium only control, set of six positive controls/reference chemicals for the five hepatic receptor pathways, and a subset of eight of the ToxCast chemicals (indoxacarb, pyrithiobac-sodium, norflurazon, cyhalofop-butyl, methomyl, thiram, acetochlor, and propiconazole). These replicate data, coupled with internal replicates designed within the blinded ToxCast chemical library, provided additional data to evaluate interindividual differences between hepatocyte preparations and their potential impact on chemical profiles.Cell morphology and integrity were evaluated using phase-contrast microscopy as an indicator of hepatocyte cell health (Tyson & Green, 1987). Cultures for each treatment group (i.e., media, vehicle [0.2% DMSO], positive control inducers [multiple concentrations], and the ToxCast chemicals [multiple concentrations]) were observed and cell morphology was assessed relative to vehicle control cultures at each harvest time point (0, 6, 24, or 48 h). […] Images were evaluated at the conclusion of the study to assess changes in cell integrity and account for the effects of chemical exposure on uncharacteristic changes in concentration-dependent gene expression profiles. The results from these determinations of apparent cytotoxicity were annotated (yes/no) alongside the corresponding qNPA data for reference.At the conclusion of each treatment period, hepatocyte cultures (96-well) were washed with 1 volume of HBSS, lysed by addition of 25 ul ArrayPlate lysis buffer (HTG, Tucson, AZ), and 70 ul/well of Denaturation Oil, denatured by incubation at 95C for 10 min, and frozen at approximately -70C until analysis by nuclease protection assay (qNPA) (Roberts et al., 2007). For qNPA analysis, cell lysates were thawed at 50C for approximately 30 min, qNPA probes were added, and samples were incubated at 95C for 10 min to begin the detection process by denaturing the target RNA, dissociating the duplexes and secondary structure hybridization. At the conclusion of the hybridization period, S1 nuclease reagent was added to each sample to digest all nonprotected nucleotides at 50C for 60-90 min. […]
# Chain of Cytochrome P450 3A4 (Homo sapiens) (P08684 whole entry, looked up): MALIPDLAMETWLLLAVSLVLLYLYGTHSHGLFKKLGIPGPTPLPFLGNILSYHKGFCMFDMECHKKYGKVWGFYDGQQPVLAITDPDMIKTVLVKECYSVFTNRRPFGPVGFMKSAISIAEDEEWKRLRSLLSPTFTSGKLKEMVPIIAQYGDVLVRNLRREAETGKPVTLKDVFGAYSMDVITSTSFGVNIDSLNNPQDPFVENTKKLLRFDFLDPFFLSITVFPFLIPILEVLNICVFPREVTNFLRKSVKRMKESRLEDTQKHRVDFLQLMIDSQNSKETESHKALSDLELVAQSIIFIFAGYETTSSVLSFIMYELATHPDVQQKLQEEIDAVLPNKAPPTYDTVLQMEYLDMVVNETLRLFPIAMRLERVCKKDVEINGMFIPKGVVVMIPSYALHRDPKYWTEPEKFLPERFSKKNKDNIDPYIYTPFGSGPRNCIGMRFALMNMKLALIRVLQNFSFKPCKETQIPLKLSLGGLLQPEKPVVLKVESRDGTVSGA
SMILES,outcome,AC50
Cc1[nH]c(=O)n(C(C)(C)C)c(=O)c1Cl,inactive,
CCOc1nc(NC)nc(NC(=O)NS(=O)(=O)c2ccccc2C(=O)OC)n1,inactive,
CC1(C)C(C=C(Cl)Cl)C1C(=O)OC(C#N)c1ccc(F)c(Oc2ccccc2)c1 (stereo not given),inactive,
ClC1C(Cl)C(Cl)C(Cl)C(Cl)C1Cl (stereo not given),inactive,
OCCOc1ccccc1,inactive,
O=C(O)COc1ccc(Cl)cc1Cl,,0.49 µM (active)
CNC(=O)Oc1cccc(N=CN(C)C)c1,inactive,
CCOCN(C(=O)CCl)c1c(C)cccc1CC,,0.328 µM (active)
Clc1ccccc1-c1nnc(-c2ccccc2Cl)nn1,inactive,
CNC(=O)Oc1ccccc1OC(C)C,inactive,
COc1nn(CSP(=S)(OC)OC)c(=O)s1,inactive,
CCCN(CCOc1c(Cl)cc(Cl)cc1Cl)C(=O)n1ccnc1,inactive,
COC(=O)c1ccccc1S(=O)(=O)NC(=O)N(C)c1nc(C)nc(OC)n1,inactive,
CNC(=O)CSP(=S)(OC)OC,inactive,
CCOC1Oc2ccc(OS(C)(=O)=O)cc2C1(C)C (stereo not given),inactive,
O=C(Nc1ccccc1)Nc1cnns1,inactive,
Cc1cc(C)nc(NC(=O)NS(=O)(=O)c2ccccc2C(=O)OC2COC2)n1,inactive,
CCS(=O)(=O)c1cccnc1S(=O)(=O)NC(=O)Nc1nc(OC)cc(OC)n1,inactive,

SMILES,outcome,AC50
CC(C)(C)C(O)/C(=C\c1ccc(Cl)cc1Cl)n1cncn1 (stereo not given),,1.89 µM (active)
CCCN(CCC)c1c([N+](=O)[O-])cc(C(F)(F)F)cc1[N+](=O)[O-],inactive,
COP(=S)(OC)Oc1ccc([N+](=O)[O-])cc1,inactive,
CC[C@H](C)[C@H]1O[C@]2(C=C[C@@H]1C)C[C@@H]1C[C@@H](C/C=C(\C)[C@@H](O[C@H]3C[C@H](OC)[C@@H](O[C@H]4C[C@H](OC)[C@@H](O)[C@H](C)O4)[C@H](C)O3)[C@@H](C)/C=C/C=C3\CO[C@@H]4[C@H](O)C(C)=C[C@@H](C(=O)O1)[C@]34O)O2 (tested in a mixture with another compound),inactive,
CCC(C)Nc1c([N+](=O)[O-])cc(C(C)(C)C)cc1[N+](=O)[O-] (stereo not given),,1.2 µM (active)
C[C@H]1[C@H](c2ccc(Cl)cc2)SC(=O)N1C(=O)NC1CCCCC1,,1.9 µM (active)
CCN(CC)C(=O)SCc1ccc(Cl)cc1,,20 µM (active)
C#CCN1C(=O)COc2cc(F)c(N3C(=O)C4=C(CCCC4)C3=O)cc21,inactive,
O=S1OCC2C(CO1)C1(Cl)C(Cl)=C(Cl)C2(Cl)C1(Cl)Cl (stereo not given),,9.06 µM (active)
COP(=S)(OC)Oc1ccc(SC)c(C)c1,inactive,
CCc1ccc(C(=O)NN(C(=O)c2cc(C)cc(C)c2)C(C)(C)C)cc1,,0.708 µM (active)
CCC(C)(C)C(=O)OC1=C(c2ccc(Cl)cc2Cl)C(=O)OC12CCCCC2,inactive,
CC(C)OC(=O)Nc1cccc(Cl)c1,,12.2 µM (active)
N#CN,inactive,
COP(=O)(OC)OC=C(Cl)Cl,inactive,
CCC(C)(NC(=O)c1cc(Cl)c(C)c(Cl)c1)C(=O)CCl (stereo not given),inactive,
O=C(O)CCCOc1ccc(Cl)cc1Cl,inactive,
